# Results: paper PMC7862700, “An all-to-all approach to the identification of sequence-specific readers for epigenetic DNA modifications on cytosine”
# Legend:
# Experiment in all cases: DAPPL (digital affinity profiling via proximity ligation, sequencing); 10 mM Tris-HCl pH 7.5, 50 mM NaCl, 1 mM DTT, 4% glycerol, room temperature, 30 min; GST-TFs on glutathione beads, 16-mer random dsDNA library, 0.1% formaldehyde crosslink after washing; high values mean tight binding
# FEV = molecular target: T1, FEV (Homo sapiens, UniProt Q99581 1-238); conditions: protein: recombinant; tags: N-terminal GST; dsDNA, one strand shown
# T1 sequence: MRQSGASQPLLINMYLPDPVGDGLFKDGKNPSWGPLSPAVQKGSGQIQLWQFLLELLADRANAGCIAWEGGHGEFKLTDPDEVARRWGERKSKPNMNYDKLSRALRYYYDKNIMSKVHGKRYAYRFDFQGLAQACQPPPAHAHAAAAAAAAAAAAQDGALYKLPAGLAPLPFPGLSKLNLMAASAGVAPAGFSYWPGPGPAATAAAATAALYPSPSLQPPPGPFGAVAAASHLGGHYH
# Method in brief: (§1)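 Pools of DNA-barcoded human transcription factors, expressed in yeast as GST fusions on glutathione beads and combined with a tag-only sample, were incubated with 200 nmole of a 16-mer random double-stranded DNA library. Incubation took 30 min at room temperature in Tris/NaCl/DTT/glycerol buffer and was followed by washing, 0.1% formaldehyde crosslinking, proximity ligation (BsaI/T4 ligase, 1 h, 37 °C), PCR amplification and sequencing on an Illumina NextSeq500. Binding signal is the ratio of a hexamer's read frequency for a factor to its frequency for the tag-only sample.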
# ETV5 = ETV5 (Homo sapiens, UniProt P41161 1-510); conditions: protein: recombinant; tags: N-terminal GST; dsDNA, one strand shown
# ETV5, sequence (P41161 whole entry): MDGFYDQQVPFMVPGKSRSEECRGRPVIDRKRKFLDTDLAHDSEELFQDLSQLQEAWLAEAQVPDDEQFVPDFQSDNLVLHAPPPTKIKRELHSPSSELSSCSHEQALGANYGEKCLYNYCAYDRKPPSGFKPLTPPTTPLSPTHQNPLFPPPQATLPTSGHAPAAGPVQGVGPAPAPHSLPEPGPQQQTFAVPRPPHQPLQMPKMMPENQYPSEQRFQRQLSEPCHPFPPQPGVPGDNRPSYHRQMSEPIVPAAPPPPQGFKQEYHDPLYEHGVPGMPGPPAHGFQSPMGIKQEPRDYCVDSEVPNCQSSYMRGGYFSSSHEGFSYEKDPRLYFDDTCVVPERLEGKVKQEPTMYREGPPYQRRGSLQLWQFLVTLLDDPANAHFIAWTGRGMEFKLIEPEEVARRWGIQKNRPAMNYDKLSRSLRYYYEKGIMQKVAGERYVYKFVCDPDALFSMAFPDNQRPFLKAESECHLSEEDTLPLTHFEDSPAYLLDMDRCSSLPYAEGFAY
# Method in brief: as §1
# HSF1 = HSF1 (Homo sapiens, UniProt Q00613 1-529); conditions: protein: recombinant; tags: N-terminal GST; chain copies: 3; dsDNA, one strand shown
# HSF1, sequence (Q00613 whole entry): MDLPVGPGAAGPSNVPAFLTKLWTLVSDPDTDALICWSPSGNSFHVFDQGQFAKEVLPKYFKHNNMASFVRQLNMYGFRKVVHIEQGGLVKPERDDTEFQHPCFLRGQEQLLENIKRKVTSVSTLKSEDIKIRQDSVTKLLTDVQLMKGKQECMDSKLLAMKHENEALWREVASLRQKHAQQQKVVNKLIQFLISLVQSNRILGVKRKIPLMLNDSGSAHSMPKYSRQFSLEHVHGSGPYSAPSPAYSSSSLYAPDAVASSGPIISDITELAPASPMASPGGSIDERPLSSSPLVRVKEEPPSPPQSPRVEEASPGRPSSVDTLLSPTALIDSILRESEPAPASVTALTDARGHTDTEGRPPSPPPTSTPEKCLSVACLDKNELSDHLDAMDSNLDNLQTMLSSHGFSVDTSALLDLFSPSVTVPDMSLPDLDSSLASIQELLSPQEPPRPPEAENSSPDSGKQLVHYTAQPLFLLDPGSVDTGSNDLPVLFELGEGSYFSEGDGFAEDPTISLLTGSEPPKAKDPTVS
# Method in brief: as §1
# SPIC = molecular target: T2, SPIC (Homo sapiens, UniProt Q8N5J4 1-248); conditions: protein: recombinant; tags: N-terminal GST; dsDNA, one strand shown
# T2 sequence: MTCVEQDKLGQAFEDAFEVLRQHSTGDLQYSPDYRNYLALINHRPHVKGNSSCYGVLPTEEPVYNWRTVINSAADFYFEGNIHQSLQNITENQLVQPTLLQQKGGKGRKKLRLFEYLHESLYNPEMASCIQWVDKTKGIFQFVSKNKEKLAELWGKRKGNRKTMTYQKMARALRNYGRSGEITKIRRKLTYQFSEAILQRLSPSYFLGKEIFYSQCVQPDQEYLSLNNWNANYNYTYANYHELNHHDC
# Method in brief: as §1
# ELF4 = ELF4 (Homo sapiens, UniProt Q99607 1-663); conditions: protein: recombinant; tags: N-terminal GST; dsDNA, one strand shown
# ELF4, sequence (Q99607 whole entry): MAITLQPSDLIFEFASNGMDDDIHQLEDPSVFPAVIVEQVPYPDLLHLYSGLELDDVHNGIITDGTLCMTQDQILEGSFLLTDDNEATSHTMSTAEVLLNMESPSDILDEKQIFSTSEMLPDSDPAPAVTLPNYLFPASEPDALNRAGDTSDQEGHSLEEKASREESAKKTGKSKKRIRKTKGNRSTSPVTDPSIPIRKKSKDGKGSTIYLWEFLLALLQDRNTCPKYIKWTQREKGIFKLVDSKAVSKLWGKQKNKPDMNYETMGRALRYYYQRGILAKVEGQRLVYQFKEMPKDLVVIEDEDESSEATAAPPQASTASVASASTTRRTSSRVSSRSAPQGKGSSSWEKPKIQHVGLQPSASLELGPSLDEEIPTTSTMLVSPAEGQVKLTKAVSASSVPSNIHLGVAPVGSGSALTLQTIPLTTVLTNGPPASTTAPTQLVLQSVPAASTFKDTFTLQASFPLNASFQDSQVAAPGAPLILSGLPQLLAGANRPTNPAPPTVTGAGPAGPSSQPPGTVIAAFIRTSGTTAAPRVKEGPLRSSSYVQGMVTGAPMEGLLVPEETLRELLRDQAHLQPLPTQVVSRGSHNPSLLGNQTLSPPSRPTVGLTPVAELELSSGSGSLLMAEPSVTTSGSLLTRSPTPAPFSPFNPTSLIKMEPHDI
# Method in brief: as §1
# ELK4 = molecular target: T3, ELK4 (Homo sapiens, UniProt P28324-2 1-405); conditions: protein: recombinant; tags: N-terminal GST; dsDNA, one strand shown
# T3 sequence: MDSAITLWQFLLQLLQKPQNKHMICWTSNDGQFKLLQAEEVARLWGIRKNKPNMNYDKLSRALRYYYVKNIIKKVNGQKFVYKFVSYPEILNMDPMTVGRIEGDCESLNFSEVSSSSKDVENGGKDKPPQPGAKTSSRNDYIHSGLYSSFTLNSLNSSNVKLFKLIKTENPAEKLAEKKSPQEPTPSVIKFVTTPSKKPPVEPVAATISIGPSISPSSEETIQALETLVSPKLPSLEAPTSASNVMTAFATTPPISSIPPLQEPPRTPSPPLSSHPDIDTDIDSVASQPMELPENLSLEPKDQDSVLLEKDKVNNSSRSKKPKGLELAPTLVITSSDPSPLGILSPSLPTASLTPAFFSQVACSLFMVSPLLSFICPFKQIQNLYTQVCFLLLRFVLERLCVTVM
# Method in brief: as §1
# ETV2 = molecular target: T4, ETV2 (Homo sapiens, UniProt O00321 1-342); conditions: protein: recombinant; tags: N-terminal GST; dsDNA, one strand shown
# T4 sequence: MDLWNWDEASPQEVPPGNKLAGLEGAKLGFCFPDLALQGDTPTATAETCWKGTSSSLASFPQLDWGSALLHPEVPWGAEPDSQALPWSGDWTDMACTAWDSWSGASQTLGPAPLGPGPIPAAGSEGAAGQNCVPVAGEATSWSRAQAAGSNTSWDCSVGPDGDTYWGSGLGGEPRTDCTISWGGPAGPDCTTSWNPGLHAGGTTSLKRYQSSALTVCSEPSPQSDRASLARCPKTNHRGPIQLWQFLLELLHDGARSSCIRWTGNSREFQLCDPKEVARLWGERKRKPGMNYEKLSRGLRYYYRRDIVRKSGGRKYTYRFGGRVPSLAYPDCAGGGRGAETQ
# Method in brief: as §1
# ELF3 = molecular target: T5, ELF3 (Homo sapiens, UniProt P78545 1-371); conditions: protein: recombinant; tags: N-terminal GST; dsDNA, one strand shown
# T5 sequence: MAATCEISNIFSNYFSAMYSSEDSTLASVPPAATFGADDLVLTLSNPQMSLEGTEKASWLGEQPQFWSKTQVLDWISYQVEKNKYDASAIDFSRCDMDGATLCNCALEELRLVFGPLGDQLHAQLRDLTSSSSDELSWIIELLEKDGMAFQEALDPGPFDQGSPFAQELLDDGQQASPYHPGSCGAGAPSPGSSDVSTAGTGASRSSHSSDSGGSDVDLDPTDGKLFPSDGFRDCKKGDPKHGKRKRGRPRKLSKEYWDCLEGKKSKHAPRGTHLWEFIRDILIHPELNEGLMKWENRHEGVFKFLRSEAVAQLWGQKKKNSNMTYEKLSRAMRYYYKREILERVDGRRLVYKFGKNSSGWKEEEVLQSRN
# Method in brief: as §1
# CRX = CRX (Homo sapiens, UniProt O43186 1-299); conditions: protein: recombinant; tags: N-terminal GST; dsDNA, one strand shown
# CRX, sequence (O43186 whole entry): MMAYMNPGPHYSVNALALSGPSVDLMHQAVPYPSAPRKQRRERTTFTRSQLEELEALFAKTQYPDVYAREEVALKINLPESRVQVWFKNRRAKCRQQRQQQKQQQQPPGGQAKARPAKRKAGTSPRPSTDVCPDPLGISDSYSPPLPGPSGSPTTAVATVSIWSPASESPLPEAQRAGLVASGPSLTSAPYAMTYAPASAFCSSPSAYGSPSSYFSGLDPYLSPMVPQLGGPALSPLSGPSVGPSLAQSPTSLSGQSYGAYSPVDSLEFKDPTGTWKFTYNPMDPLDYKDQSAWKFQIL
# Method in brief: as §1
# ETV1 = ETV1 (Homo sapiens, UniProt P50549 1-477); conditions: protein: recombinant; tags: N-terminal GST; dsDNA, one strand shown
# ETV1, sequence (P50549 whole entry): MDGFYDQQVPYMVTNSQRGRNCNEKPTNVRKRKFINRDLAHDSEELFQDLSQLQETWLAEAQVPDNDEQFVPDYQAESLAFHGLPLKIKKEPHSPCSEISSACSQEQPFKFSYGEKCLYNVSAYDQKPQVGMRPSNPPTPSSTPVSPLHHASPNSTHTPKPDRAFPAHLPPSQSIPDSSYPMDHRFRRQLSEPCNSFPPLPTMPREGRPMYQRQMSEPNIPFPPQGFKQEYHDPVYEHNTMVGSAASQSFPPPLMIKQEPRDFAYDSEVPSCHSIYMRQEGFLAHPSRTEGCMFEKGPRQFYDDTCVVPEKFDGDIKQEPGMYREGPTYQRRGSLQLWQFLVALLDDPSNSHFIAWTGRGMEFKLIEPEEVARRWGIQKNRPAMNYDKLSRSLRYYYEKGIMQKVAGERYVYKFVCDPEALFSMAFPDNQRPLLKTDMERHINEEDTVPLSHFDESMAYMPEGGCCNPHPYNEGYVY
# Method in brief: as §1
# ERF = molecular target: T6, ERF (Homo sapiens, UniProt P50548 1-548); conditions: protein: recombinant; tags: N-terminal GST; dsDNA, one strand shown
# T6 sequence: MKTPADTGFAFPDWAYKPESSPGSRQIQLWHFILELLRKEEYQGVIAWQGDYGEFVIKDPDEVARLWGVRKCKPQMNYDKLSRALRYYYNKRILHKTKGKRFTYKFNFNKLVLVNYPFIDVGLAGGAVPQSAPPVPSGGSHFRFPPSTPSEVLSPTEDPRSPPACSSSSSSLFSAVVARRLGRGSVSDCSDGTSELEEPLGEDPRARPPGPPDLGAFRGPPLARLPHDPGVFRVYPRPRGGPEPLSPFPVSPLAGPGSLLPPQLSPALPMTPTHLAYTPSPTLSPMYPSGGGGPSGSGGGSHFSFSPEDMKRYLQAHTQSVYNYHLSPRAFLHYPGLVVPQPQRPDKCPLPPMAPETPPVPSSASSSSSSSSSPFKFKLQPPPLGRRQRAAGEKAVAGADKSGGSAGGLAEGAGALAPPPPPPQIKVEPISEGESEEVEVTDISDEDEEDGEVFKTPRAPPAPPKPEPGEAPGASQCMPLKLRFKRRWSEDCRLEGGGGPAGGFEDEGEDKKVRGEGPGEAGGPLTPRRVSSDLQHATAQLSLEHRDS
# Method in brief: as §1
# ETV3L = molecular target: T7, ETV3L (Homo sapiens, UniProt Q6ZN32 1-361); conditions: protein: recombinant; tags: N-terminal GST; dsDNA, one strand shown
# T7 sequence: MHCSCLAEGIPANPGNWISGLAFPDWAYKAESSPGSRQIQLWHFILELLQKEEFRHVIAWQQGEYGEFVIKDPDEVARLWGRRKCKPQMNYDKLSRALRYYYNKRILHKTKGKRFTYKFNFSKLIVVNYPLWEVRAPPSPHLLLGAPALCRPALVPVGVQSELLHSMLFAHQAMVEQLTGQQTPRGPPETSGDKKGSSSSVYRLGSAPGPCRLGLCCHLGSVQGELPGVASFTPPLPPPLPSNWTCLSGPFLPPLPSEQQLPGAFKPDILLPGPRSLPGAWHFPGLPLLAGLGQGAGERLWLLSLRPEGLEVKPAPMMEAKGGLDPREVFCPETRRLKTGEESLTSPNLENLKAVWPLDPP
# Method in brief: as §1
# ETS2 = molecular target: T8, ETS2 (Homo sapiens, UniProt P15036 1-469); conditions: protein: recombinant; tags: N-terminal GST; dsDNA, one strand shown
# T8 sequence: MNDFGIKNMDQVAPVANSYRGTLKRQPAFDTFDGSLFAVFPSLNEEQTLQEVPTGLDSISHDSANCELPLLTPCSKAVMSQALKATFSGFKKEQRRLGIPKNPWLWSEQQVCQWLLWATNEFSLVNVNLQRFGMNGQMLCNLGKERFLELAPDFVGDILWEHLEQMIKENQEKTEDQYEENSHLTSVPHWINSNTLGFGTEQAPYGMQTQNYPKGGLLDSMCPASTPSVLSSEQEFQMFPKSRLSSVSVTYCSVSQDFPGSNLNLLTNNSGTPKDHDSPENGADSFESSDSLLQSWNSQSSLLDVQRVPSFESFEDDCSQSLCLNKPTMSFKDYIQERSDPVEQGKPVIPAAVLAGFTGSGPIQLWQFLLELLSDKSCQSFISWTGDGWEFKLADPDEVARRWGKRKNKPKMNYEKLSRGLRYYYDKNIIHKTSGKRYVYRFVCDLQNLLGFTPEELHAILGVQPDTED
# Method in brief: as §1
# SPDEF = molecular target: T9, SPDEF (Homo sapiens, UniProt O95238 1-335); conditions: protein: recombinant; tags: N-terminal GST; dsDNA, one strand shown
# T9 sequence: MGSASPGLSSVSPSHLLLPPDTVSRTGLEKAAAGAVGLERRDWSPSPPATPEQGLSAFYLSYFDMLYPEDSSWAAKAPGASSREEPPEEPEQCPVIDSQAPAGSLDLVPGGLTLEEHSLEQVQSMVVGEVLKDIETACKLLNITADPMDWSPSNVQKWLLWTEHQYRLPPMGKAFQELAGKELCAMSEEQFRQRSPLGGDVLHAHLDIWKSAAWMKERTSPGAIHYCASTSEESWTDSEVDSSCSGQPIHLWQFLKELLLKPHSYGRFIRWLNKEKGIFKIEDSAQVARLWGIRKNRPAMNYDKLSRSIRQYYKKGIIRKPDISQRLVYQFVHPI
# Method in brief: as §1
# ETV7 = molecular target: T10, ETV7 (Homo sapiens, UniProt Q9Y603 1-341); conditions: protein: recombinant; tags: N-terminal GST; dsDNA, one strand shown
# T10 sequence: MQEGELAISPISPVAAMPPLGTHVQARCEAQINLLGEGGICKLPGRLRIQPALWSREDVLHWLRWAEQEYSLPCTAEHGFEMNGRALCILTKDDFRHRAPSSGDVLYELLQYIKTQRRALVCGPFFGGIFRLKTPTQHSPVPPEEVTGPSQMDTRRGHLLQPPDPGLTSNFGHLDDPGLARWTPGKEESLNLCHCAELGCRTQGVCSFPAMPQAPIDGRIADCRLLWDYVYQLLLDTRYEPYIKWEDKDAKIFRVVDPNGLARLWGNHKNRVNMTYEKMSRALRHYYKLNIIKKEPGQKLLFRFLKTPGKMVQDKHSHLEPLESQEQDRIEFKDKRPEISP
# Method in brief: as §1
# ELF5 = molecular target: T11, ELF5 (Homo sapiens, UniProt Q9UKW6-2 1-255); conditions: protein: recombinant; tags: N-terminal GST; dsDNA, one strand shown
# T11 sequence: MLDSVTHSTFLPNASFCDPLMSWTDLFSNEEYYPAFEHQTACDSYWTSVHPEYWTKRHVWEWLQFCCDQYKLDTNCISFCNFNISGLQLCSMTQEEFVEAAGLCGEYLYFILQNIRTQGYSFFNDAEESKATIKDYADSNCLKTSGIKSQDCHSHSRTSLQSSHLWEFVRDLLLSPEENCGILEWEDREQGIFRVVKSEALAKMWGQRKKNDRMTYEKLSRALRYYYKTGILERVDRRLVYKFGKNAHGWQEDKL
# Method in brief: as §1
# ETV6 = ETV6 (Homo sapiens, UniProt P41212 1-452); conditions: protein: recombinant; tags: N-terminal GST; dsDNA, one strand shown
# ETV6, sequence (P41212 whole entry): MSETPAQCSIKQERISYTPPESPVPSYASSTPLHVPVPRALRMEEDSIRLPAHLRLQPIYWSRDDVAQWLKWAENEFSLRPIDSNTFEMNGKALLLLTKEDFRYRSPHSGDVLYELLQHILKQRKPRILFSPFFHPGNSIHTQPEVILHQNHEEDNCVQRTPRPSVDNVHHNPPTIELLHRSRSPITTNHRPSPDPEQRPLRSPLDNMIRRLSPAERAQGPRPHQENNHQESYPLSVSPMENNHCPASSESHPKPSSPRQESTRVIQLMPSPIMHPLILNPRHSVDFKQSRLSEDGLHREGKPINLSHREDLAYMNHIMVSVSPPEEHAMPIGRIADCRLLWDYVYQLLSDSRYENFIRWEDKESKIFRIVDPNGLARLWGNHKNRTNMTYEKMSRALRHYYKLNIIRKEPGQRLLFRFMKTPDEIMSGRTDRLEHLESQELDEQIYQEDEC
# Method in brief: as §1
sequence,measurement,setting,value
TTATAG,binding signal,FEV,"1.17 fold enrichment (6-mer frequency, TF over GST control)"
same,binding signal,ETV5,"1.29 fold enrichment (6-mer frequency, TF over GST control)"
same,binding signal,HSF1,"1.8 fold enrichment (6-mer frequency, TF over GST control)"
same,binding signal,SPIC,"1.38 fold enrichment (6-mer frequency, TF over GST control)"
same,binding signal,ELF4,"1.13 fold enrichment (6-mer frequency, TF over GST control)"
same,binding signal,ELK4,"1.24 fold enrichment (6-mer frequency, TF over GST control)"
same,binding signal,ETV2,"1.07 fold enrichment (6-mer frequency, TF over GST control)"
same,binding signal,ELF3,"1.27 fold enrichment (6-mer frequency, TF over GST control)"
same,binding signal,CRX,"2.46 fold enrichment (6-mer frequency, TF over GST control)"
same,binding signal,ETV1,"1.18 fold enrichment (6-mer frequency, TF over GST control)"
same,binding signal,ERF,"1.24 fold enrichment (6-mer frequency, TF over GST control)"
same,binding signal,ETV3L,"1.28 fold enrichment (6-mer frequency, TF over GST control)"
same,binding signal,ETS2,"1.33 fold enrichment (6-mer frequency, TF over GST control)"
same,binding signal,SPDEF,"1.19 fold enrichment (6-mer frequency, TF over GST control)"
same,binding signal,ETV7,"1.24 fold enrichment (6-mer frequency, TF over GST control)"
same,binding signal,ELF5,"1.15 fold enrichment (6-mer frequency, TF over GST control)"
same,binding signal,ETV6,"1.16 fold enrichment (6-mer frequency, TF over GST control)"
